{"source": "PubChem BioAssay AID861", "about": "(The Scripps Research Institute Molecular Screening Center, 2007)", "note": "Out of some 200,000 compounds screened, about 360 (0.18%) were called active. Many of the other results were omitted from the sample, so actives are more common in it than they were. A number with no mark means an inactive call. Rule as the data show it: active = inhibition above about 25%; inactive = the rest."}
{"biological_target": "Toll-like receptor 4 (Homo sapiens) + Myeloid differentiation primary response protein MyD88 (Homo sapiens) (UniProt O00206+Q99836)", "sequence (O00206 whole entry, looked up)": "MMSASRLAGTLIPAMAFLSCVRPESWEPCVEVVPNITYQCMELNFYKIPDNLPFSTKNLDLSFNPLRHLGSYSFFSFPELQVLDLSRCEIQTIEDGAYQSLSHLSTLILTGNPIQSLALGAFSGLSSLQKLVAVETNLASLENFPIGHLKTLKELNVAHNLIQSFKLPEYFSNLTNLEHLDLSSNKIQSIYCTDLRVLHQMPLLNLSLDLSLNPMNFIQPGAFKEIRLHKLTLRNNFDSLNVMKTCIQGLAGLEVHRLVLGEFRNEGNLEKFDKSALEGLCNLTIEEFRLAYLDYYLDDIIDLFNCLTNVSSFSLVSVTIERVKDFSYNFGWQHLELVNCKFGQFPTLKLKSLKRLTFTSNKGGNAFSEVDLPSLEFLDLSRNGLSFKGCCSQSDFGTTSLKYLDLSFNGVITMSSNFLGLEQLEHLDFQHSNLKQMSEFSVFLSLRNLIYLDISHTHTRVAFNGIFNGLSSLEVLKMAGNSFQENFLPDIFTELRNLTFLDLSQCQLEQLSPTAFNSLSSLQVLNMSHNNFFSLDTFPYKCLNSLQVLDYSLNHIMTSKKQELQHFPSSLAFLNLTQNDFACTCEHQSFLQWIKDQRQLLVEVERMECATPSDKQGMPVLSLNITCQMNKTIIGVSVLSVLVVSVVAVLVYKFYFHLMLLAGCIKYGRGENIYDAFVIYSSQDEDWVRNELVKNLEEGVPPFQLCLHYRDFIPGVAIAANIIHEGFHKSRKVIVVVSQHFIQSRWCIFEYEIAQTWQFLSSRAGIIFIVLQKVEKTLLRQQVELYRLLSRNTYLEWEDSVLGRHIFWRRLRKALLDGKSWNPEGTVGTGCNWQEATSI", "sequence (Q99836 whole entry, looked up)": "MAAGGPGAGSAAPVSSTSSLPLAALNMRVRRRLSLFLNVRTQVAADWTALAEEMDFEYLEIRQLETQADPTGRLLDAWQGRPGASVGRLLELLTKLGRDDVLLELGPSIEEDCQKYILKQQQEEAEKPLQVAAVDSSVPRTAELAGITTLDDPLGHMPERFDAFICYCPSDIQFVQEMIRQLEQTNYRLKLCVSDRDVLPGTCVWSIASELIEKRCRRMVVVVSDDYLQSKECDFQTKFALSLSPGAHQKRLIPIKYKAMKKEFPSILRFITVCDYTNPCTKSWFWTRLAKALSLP", "test": "disruptors of TLR4 binding to MyD88 – cell-based, HeLa CL3-4, BLA complementation, FRET ratio, primary screen (AID 861);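 also: 0% = vehicle and 100% = reference inhibitor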", "details": "HeLa CL3-4 TLR4/MyD88 BLA complementation, at 8.4 µM, active compounds read high"}
{"smiles": "COc1ccccc1-c1nc(SC)n[nH]1", "inhibition": "-2.94%"}
{"smiles": "Cc1ccccc1-n1cc(CNC(=O)CC2C(=O)NCCN2C/C=C/c2ccccc2)cn1", "note": "(stereo not drawn)", "inhibition": "-13.3%"}
{"smiles": "Cc1cc(C)c[n+](-c2nc3ccccc3nc2[N-]S(=O)(=O)c2cccs2)c1", "inhibition": "-9.34%"}
{"smiles": "O=C(NCc1ccc2c(c1)OCO2)c1ccc2c(c1)C(=O)N(CC1CCCO1)C2=O", "note": "(stereo not drawn)", "inhibition": "16.9%"}
{"smiles": "CC(C)(C)NC(=O)NC(=O)COC(=O)Cc1ccc(Cl)cc1Cl", "inhibition": "16.8%"}
{"smiles": "Cc1nnc(-c2ccc(Oc3ccc(C)c(C)c3)c([N+](=O)[O-])c2)o1", "inhibition": "2.54%"}
{"smiles": "O=C(Nc1ccccc1Cl)c1ccc2nsnc2c1", "inhibition": "7.26%"}
{"smiles": "Cc1nc(Cl)c2oc3ccccc3c2n1", "inhibition": "35.2% (active)"}
{"smiles": "COc1cc(C(=O)N[C@@H](C)C(=O)NCc2ccco2)cc(OC)c1OC", "inhibition": "5.84%"}
{"smiles": "COCCNC(=O)NC(=O)COC(=O)C1(c2ccc(Cl)cc2)CC1", "inhibition": "1.43%"}
{"smiles": "Cc1ccc2[nH]c(=O)c(CN3CCCCC3)c(-c3ccccc3)c2c1", "inhibition": "16.6%"}
{"smiles": "CC(=O)Nc1ccc(CN2CCN(Cc3ccc(F)c(F)c3)C(CCO)C2)cc1", "note": "(stereo not drawn)", "inhibition": "-0.85%"}
{"smiles": "COc1cc(OC)cc(-c2nnc(N(C)C(=O)c3ccncc3)s2)c1", "inhibition": "11.3%"}
{"smiles": "CCO/C=C1\\C(=O)N(c2ccc(OCC)cc2)C(=O)c2ccccc21", "inhibition": "5.91%"}
{"smiles": "CCCn1nnc(NC(=O)COc2ccc(CC)cc2)n1", "inhibition": "9.27%"}
{"smiles": "CC(Sc1nc2c([nH]c3ccccc32)c(=O)n1C)c1ccccc1", "note": "(stereo not drawn)", "inhibition": "8.9%"}
{"smiles": "Oc1ccccc1C=NC1CCCCC1N=Cc1ccccc1O", "note": "(stereo not drawn)", "inhibition": "-2.31%"}
{"smiles": "CCOC(=O)CSc1nc(C)cc2c1C(=O)OC2", "inhibition": "8.27%"}
{"smiles": "CCOc1ccc(-c2n[nH]c(=S)n2/N=C/c2cc3c(cc2[N+](=O)[O-])OCO3)cc1", "inhibition": "-2.5%"}
{"smiles": "COc1cccc(/C=C(/CC(=O)Nc2ccc(N3CCOCC3)cc2)c2nc3ccccc3s2)c1", "inhibition": "5.83%"}
{"smiles": "CCn1c2ccccc2c2cc(NC(=O)C/C(C)=N/NC(=O)c3ccccc3N)ccc21", "inhibition": "-6.09%"}
{"smiles": "CC1CCN(C(=O)c2ccc(CSc3ccc(Cl)cc3)cc2)CC1", "inhibition": "2.08%"}
{"smiles": "CCCNC(=S)N1CCCC(c2nc3ccccc3[nH]2)C1", "note": "(stereo not drawn)", "inhibition": "-4.57%"}
{"smiles": "CN(CCC1CCOCC1)Cc1cn[nH]c1-c1ccc(-c2ccccc2)cc1", "inhibition": "-6.36%"}
{"smiles": "CNc1nc(Nc2ccc(C)c(Cl)c2)nc(N)c1[N+](=O)[O-]", "inhibition": "-5.76%"}
{"smiles": "COc1ccc(C2CC(c3cccs3)=NN2c2ccccc2)cc1", "note": "(stereo not drawn)", "inhibition": "0.51%"}
{"smiles": "CCNC(=O)N1c2ccccc2Sc2ccccc21", "inhibition": "7.55%"}
{"smiles": "O=C(Nc1ccccc1Cl)/C(Cl)=C(\\Cl)S(=O)c1ccccc1", "note": "(stereo not drawn)", "inhibition": "27% (active)"}
{"smiles": "CC1=NN(c2ccccc2)C(=O)C1C(=O)c1ccc([N+](=O)[O-])cc1", "note": "(stereo not drawn)", "inhibition": "1.28%"}
{"smiles": "COc1ccc(NC(=S)NCC2CCN(c3ccc(OC)cc3)C2)cc1", "note": "(stereo not drawn)", "inhibition": "-0.81%"}
{"smiles": "Cc1cc(C)cc(OCC(=O)NCc2cc(C)nc3ccccc23)c1", "inhibition": "8.6%"}
{"smiles": "CC1(c2ccccc2)CC(C)(C)N(C(=O)c2cc([N+](=O)[O-])cc([N+](=O)[O-])c2)c2ccccc21", "note": "(stereo not drawn)", "inhibition": "-16.2%"}
{"smiles": "Cc1cccc(C)c1NC(=O)C1CCCN1C(=O)OC(C)(C)C", "note": "(stereo not drawn)", "inhibition": "-1.58%"}
{"smiles": "O=C(Nc1ccccc1Cc1ccccc1)c1ccc2c(c1)SC1=NS(=O)(=O)CCN12", "inhibition": "14.2%"}
{"smiles": "O=C(NC1CC1)C1CCCN(C(=O)NC2CCCCC2)C1", "note": "(stereo not drawn)", "inhibition": "5.9%"}
{"smiles": "Cc1cccc(C(=O)Nc2ccccc2C(=O)NCc2cccnc2)c1", "inhibition": "-0.85%"}
{"smiles": "Cc1nccn1CCCNC(=O)CC1C(=O)NCCN1Cc1ccc(Cl)c(F)c1", "note": "(stereo not drawn)", "inhibition": "-15.6%"}
{"smiles": "Cc1cc(/C=N/NC(=O)CC2(C)OCCO2)c(C)n1-c1ccc(Cl)c(Cl)c1", "inhibition": "-8.27%"}
{"smiles": "CN(C)CCCN1C(=O)CSC1c1ccc([N+](=O)[O-])cc1", "note": "(stereo not drawn)", "inhibition": "2.09%"}
{"smiles": "C=CCN(CC=C)CCOc1ccccc1[N+](=O)[O-]", "inhibition": "9.15%"}
{"smiles": "COC(=O)Cc1cc(=O)n(-c2nc3ccccc3s2)[nH]1", "inhibition": "25.2% (active)"}
{"smiles": "Cn1cccc1C(C#N)c1ccccc1C#N", "note": "(stereo not drawn)", "inhibition": "2.41%"}
{"smiles": "COc1ccc(-c2nn(-c3ccccc3)cc2/C=N/Nc2ccccn2)cc1OC", "inhibition": "-3.61%"}
{"smiles": "Fc1cccc2ncnc(OCc3ccccc3)c12", "inhibition": "-8.75%"}
{"smiles": "COc1cc(/C=N/O)ccc1OCc1ccc([N+](=O)[O-])cc1", "inhibition": "-3.68%"}
{"smiles": "CCOC(=O)Cc1csc(NC(=O)CSc2ccc(Br)cc2)n1", "inhibition": "-6.41%"}
{"smiles": "CCCCCCn1c(CN2CCCCC2)nc2c1c(=O)n(C)c(=O)n2C", "inhibition": "3.83%"}
{"smiles": "CCCCCCOc1ccc(OC(=O)c2cccnc2)cc1", "inhibition": "-5.46%"}
